What is called inhibition is the change of the read-out against control, counted positive when it falls.

The whole screen tested about 340,000 compounds, of which about 2,100 (0.62%) were called active. These entries were drawn from the full list. Entries with a potency or affinity are not part of this list. Unmarked numbers belong to inactive results.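 Rule for the calls: active = first-screen hits whose inhibition reached a set limit at any dose in the follow-up dose series; inconclusive = inhibition above the set first-screen limit but never retested; inactive = the rest.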

The assay deals with Rac GTPase-activating protein 1 (Homo sapiens) (UniProt Q9H0H5). Description: MgcRacGAP GTPase-activating activity inhibitors, confirmation, biochemical, ADP Hunter fluorescence, primary and confirmatory (AID 624330).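 Note: fluorescence reports GDP produced by GAP-driven GTP hydrolysis.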 The note with it: MgcRacGAP-stimulated Rac1 GTP hydrolysis, at 30 µM, stronger effect = higher value, GST-tagged Rac1 F28L mutant substrate.
Sequence of Rac GTPase-activating protein 1 (Homo sapiens) (Q9H0H5 whole entry, looked up): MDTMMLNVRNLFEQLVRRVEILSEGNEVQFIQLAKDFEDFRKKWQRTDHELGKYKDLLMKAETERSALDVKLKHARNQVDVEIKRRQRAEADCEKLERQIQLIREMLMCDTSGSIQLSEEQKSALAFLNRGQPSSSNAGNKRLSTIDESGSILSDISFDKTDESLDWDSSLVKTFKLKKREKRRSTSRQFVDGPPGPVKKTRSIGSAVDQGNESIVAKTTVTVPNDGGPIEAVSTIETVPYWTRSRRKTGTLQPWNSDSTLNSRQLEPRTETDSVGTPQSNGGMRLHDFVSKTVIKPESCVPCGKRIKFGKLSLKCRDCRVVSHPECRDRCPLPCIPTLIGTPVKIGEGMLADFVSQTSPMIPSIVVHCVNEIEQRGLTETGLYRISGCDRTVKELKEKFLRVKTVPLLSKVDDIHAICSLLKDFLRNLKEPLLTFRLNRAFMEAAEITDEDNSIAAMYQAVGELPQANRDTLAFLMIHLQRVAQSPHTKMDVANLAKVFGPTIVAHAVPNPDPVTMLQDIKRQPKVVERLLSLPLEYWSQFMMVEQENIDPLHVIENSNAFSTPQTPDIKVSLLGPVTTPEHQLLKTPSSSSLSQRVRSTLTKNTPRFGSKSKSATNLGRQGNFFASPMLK
As for `CC[C@]12c3[nH]c4cc(-c5ccco5)ccc4c3CCN1C(=O)[C@@H](CC(=O)NC/C=C(\C)CCC=C(C)C)C[C@@H]2C(=O)N1CCN(C(=O)C2CC2)CC1`, the inhibition is -1.48%.
Consider `O=C1CSC(c2ccco2)N1` (stereo not drawn), for which the inhibition was 0.85%.
Then `O=C(O)C1CSC(c2ccncc2)N1` (stereo not drawn), with 8.95%.
As to `COc1cc(C=C2C(=O)OC(C)(C)OC2=O)ccc1OCC(=O)Nc1ccccc1`, the inhibition is 4.19%.
Then `C#CCOc1ccc(/C=C2/C(=O)N(c3cccc(C(=O)O)c3)N=C2C)cc1OC`, with 31.7%; and `CC1=NN(c2ccccc2)C(=O)/C1=C/C=C/c1ccccc1`, with 6.5%; and `COc1ccccc1/C=C1/C(=O)N(c2ccc([N+](=O)[O-])cc2)N=C1C`, with 4.92%.
As to `COc1ccc(/C=C2/C(=O)N(c3ccccc3)N=C2C)cc1OC`, the inhibition was 17.9%.
Consider `COc1ccc(/C=C2/C(=O)N(c3ccccc3)N=C2C)cc1Br`, for which the inhibition is 1.8%.
With `CCOc1cc(/C=C2\C(=O)N(CCC#N)N=C2C)ccc1OCC(N)=O`, the inhibition was 21.4%.
Then `CC1=NN(c2ccccc2)C(=O)/C1=C/N(C)C`, with 8.12%; and `O=C(C1CCN(c2nnc(N3CCCC3=O)s2)CC1)N1CCN(c2cccc(C(F)(F)F)c2)CC1`, with 7.18%; and `COC(=O)c1cccc2c(C(=O)O)cc(-c3ccccc3)nc12`, with 3.38%.
With `c1ccc2c(c1)ccc1nnc(SCc3ccc4c(c3)OCCO4)n12`, the inhibition was 3.92%.
Take `CC(=O)OC1CC2(C)C(CCC2(O)C(C)=O)C2CCC3C(Cl)C(=O)CCC3(C)C12` (stereo not drawn): the inhibition is 2.5%.
Take `COCC(=O)N1C[C@H]2CON(C)[C@H]2C[C@H]1c1cccc(-c2ccccc2OC)c1`: the inhibition was 15.1%.
Then `CCOP(=O)(OCC)c1ccc2c(c1)C(=O)c1ccccc1CC2`, with 9.38%; and `CCOc1ncccc1C(=O)OCc1c(F)cccc1Cl`, with -3.89%; and `CC(C)(C)C(=O)Nc1c2c(nn1-c1ccc(F)cc1)CSC2`, with 11%.
`CCCc1ccc2oc(C(=O)NCCN3CCCC(C(N)=O)C3)c(C)c2c1` (stereo not drawn): the inhibition was -11.6%.
Regarding `COc1ccc2ccccc2c1CNCCCN1CCOCC1`, the inhibition is 5.19%.
Then `O=C(O)/C=C/c1nc(-c2ccccc2)n2ccccc12`, with 16.7%; and `CN1CCN(/N=C/c2ccc(-c3ccccc3)cc2)CC1`, with 13.1%; and `O=Cc1nc(-c2ccccc2Cl)n2ccccc12`, with 3.46%.
`CN1CCN(/N=C/c2nc(-c3cccc([N+](=O)[O-])c3)n3ccccc23)CC1`: the inhibition is 12.2%.
For `CN1CCN(/N=C/c2nc(-c3ccccc3Cl)n3ccccc23)CC1`, the inhibition is 21.2%.
Take `CC(C)(C)c1ccc(-c2nc(C=O)c3ccccn23)cc1`: the inhibition is -4.54%.
For `CSc1ccc(/C=N/N2CCN(C)CC2)cc1`, the inhibition is 11.3%.
On to `O=Cc1nc(-c2ccc(Cl)cc2)n2ccccc12`, for which the inhibition is -3.25%.
Then `CSCC[C@H](NC(=O)C1CCC(CNC(=O)[C@@H]2CCCN2C(=O)OC(C)(C)C)CC1)C(=O)O` (stereo partly drawn), with 0.46%; and `Cc1ccccc1COCCN1CCN(S(=O)(=O)c2ccccc2)CCC1=O`, with 12.5%; and `CC(C)Oc1ccc(C(=O)Nc2ccc([N+](=O)[O-])cc2)cc1`, with 11.4%.
Turning to `Cc1cc(=O)oc2cc(NC(=O)c3ccccc3Cl)ccc12`, the inhibition was 9.35%.
In the case of `CCCc1c(C(=O)N/N=C/C=C/c2ccccc2)nnn1-c1nonc1N`, the inhibition was 15.9%.
For `O=C(Oc1cccnc1)c1cc(S(=O)(=O)N2CCCCC2)ccc1Cl`, the inhibition was 2.68%.
Regarding `COc1ccc(OC(=O)c2cccc(S(=O)(=O)N3CCCC3)c2)cc1`, the inhibition is 15.8%.
For `O=[N+]([O-])c1ccc(C2=Nn3c(Cn4nnc5ccccc54)nnc3SC2)cc1`, the inhibition is 10.3%.
Consider `CCOc1ccc(-c2[nH]ncc2Oc2ccccc2OCC)c(O)c1`, for which the inhibition was 6.69%.
Take `C=C(C)COc1ccc(-c2nc(N)ncc2Oc2ccc(OC)cc2)c(O)c1`: the inhibition was -7.13%.
Turning to `CCOc1ccc(-c2nc(N)ncc2Oc2ccc(OC)cc2)c(O)c1`, the inhibition is 1.9%.
Regarding `COc1cccc(Oc2cnc(N)nc2-c2ccc(OC)cc2O)c1`, the inhibition is 6.49%.
Then `C=C(C)COc1ccc(-c2nc(N)ncc2Oc2ccccc2OCC)c(O)c1`, with 10.4%; and `COc1cccc(Oc2cncnc2-c2ccc(OC)cc2O)c1`, with 8.42%.
The same measure for `Cc1ccc(S(=O)(=O)N2CCOCC2)cc1C(=O)OCC(=O)NC1CCCC1`: 3.52%.
Then `CC(C)(C)NC(=O)NC(=O)COC(=O)CNC(=O)c1cccc(F)c1`, with 0.76%; and `CCOC(=O)Cc1csc(NC(=O)CN2CCOCC2)n1`, with 5.22%; and `O=C1NC2(CCc3ccccc32)C(=O)N1CCOc1ccc(Cl)cc1` (stereo not drawn), with 2.47%.
On to `CCN(C1CCS(=O)(=O)C1)S(=O)(=O)c1ccc(Cl)s1` (stereo not drawn), for which the inhibition was 4.17%.
With `CCOC(=O)C1=C(O)CSC1=Nc1cccc2ccccc12`, the inhibition was 1.02%.
`c1ccc2nc3ccccc3nc2c1`: the inhibition is 2.14%.
As to `Cc1ccc(CN2CCN(C(=O)c3cccc4ccccc34)CC2)cc1`, the inhibition is 23.8%.
As to `COc1ccc(OC)c(CN2CCN(C(=O)c3cccc4ccccc34)CC2)c1`, the inhibition is 13.1%.
Then `COc1cccc(CN2CCN(C(=O)c3cccc4ccccc34)CC2)c1OC`, with 17.9%; and `Cc1cccc(CN2CCN(C(=O)c3cccc4ccccc34)CC2)c1`, with 15.3%; and `Cc1cc(C)c(C)c(OCCCN(C)C)c1`, with 17%.
For the molecule `CSc1nnnn1-c1cccc(O)c1`, the inhibition was -2.6%.
As for `Cc1cc(Cl)ccc1Oc1ncnc2onc(C)c12`, the inhibition is 4.86%.
Turning to `CCOCCCNC(=O)c1ccc(OC2CCN(C(C)=O)CC2)c(OC)c1`, the inhibition is 9.51%.
As for `COCc1cc(NCc2ccc(Cl)cc2)nc(C)n1`, the inhibition is 5.03%.
On to `COCc1cc(Sc2ccc(Cl)cc2)nc(C)n1`, for which the inhibition is 3.56%.
The same measure for `CC(C)(C)c1ccc(C2=NC(=O)C(CC(=O)O)S2)cc1` (stereo not drawn): 10.5%.
Take `CN(C1=NC(=O)C(CC(=O)O)S1)c1ccc(O)cc1` (stereo not drawn): the inhibition was 2.49%.
For the molecule `Cc1nn(CC(=O)NCC(C)c2ccccc2)c(=O)c2cc3occc3n12` (stereo not drawn), the inhibition is 10%.
Turning to `Cc1ccc(-c2csc3ncnc(SCC(=O)c4ccc5c(c4)OCCO5)c23)cc1`, the inhibition was 1.98%.
In the case of `CC1Cc2ccccc2N1C(=O)COc1ccc2c(c1)OCO2` (stereo not drawn), the inhibition is -12.8%.
Turning to `CC(=O)N1CCN(c2ccc(NCc3ccc(-c4ccc(Br)cc4)o3)cc2)CC1`, the inhibition is 5.41%.
For `CC(=O)N1CCN(c2ccc(NC(=O)c3ccco3)cc2)CC1`, the inhibition is 8.89%.
On to `CC(=O)N1CCN(c2ccc(NCc3ccc(-c4cccc(Cl)c4)o3)cc2)CC1`, for which the inhibition was 15%.
As for `CC(=O)c1ccc(N2CCN(C(=S)NCc3ccco3)CC2)cc1`, the inhibition is 3.83%.
As to `COc1ccc(N2CCN(C(CNC(=O)OCc3ccccc3)c3ccco3)CC2)cc1` (stereo not drawn), the inhibition was 23%.
Consider `COc1ccc(C2(C)NC(=O)N(CC(=O)Nc3c(C)n(C)n(-c4ccccc4)c3=O)C2=O)cc1` (stereo not drawn), for which the inhibition was -6.4%.
Take `CC(C)(C)OC(=O)C[C@@H]1C/C=C\C[C@H](CC(=O)N(CCO)Cc2ccccc2)C(=O)N[C@H](Cc2ccccc2)COC1=O`: the inhibition is -1.04%.
The same measure for `N#C/C(=C\c1cc([N+](=O)[O-])c(N2CCOCC2)cc1N1CCOCC1)c1nc2ccccc2[nH]1`: 6.08%.
For the molecule `N#C/C(=C\c1ccc(N2CCOCC2)c([N+](=O)[O-])c1)c1nc2ccccc2[nH]1`, the inhibition is 1.39%.
As to `N#C/C(=C\c1ccc(Sc2ccccc2)o1)c1nc2ccccc2[nH]1`, the inhibition was 11.4%.
Take `N#C/C(=C\c1ccc(-c2ccc(C(=O)O)cc2)o1)c1nc2ccccc2[nH]1`: the inhibition is 2.64%.
As to `CC1CN(C(=O)COC(=O)c2ccc3ccccc3c2)CC(C)O1` (stereo not drawn), the inhibition is 8.18%.
As to `CCCCOC(=O)c1cccc(NC(=O)CC)c1`, the inhibition is -6.05%.
Turning to `O=C(C[C@H]1C/C=C\C[C@H](NC(=O)OCC2c3ccccc3-c3ccccc32)C(=O)OC[C@H](Cc2ccccc2)NC1=O)N[C@H](CO)Cc1ccccc1`, the inhibition is 3.81%.
Take `CC(OC(=O)CC(C)c1ccccc1)C(=O)Nc1ccc(Cl)cn1` (stereo not drawn): the inhibition is 4.3%.
Turning to `COc1cc(/C=N/n2c(C)nc3ccccc3c2=O)cc(OC)c1O`, the inhibition was 7.15%.
As to `COc1ccc(-n2c(/C=C3\C(=O)N(C)c4ccccc43)nc3ccccc3c2=O)cc1`, the inhibition is 9.39%.
With `COc1ccc(/C=C/c2nc(N)nc(-c3ccccc3O)n2)cc1OC`, the inhibition was 4.75%.
On to `COc1ccc(/C=C/c2nc3ccccc3c(=O)n2-c2cccc(C(=O)O)c2)cc1`, for which the inhibition was 6.96%.
As for `C/C=C/c1ccc(O)c(OC)c1`, the inhibition was 21.3%.
Take `CCCc1nc2ccccc2c(=O)n1/N=C/c1ccc(O)cc1`: the inhibition was 6.59%.
For `CCCc1nc2ccccc2c(=O)n1/N=C/c1ccccc1O`, the inhibition is 11.4%.
For `COc1ccc(/C=N/n2c(C)nc3ccccc3c2=O)cc1OC`, the inhibition was 3.76%.
The same measure for `O=C(CN1CCN(C(=O)C2CCCO2)CC1)Nc1cc(C(F)(F)F)ccc1Cl` (stereo not drawn): 4.9%.
For the molecule `CCOC(=O)C1CCN(C(=O)c2cc(S(=O)(=O)N3CCCCCC3)ccc2OC)CC1`, the inhibition was 0.78%.
`CCCCNC(=O)NC(C(=O)OC)C12CC3CC(CC(C3)C1)C2` (stereo not drawn): the inhibition was 0.62%.
`CCCN(CCC)CCNS(=O)(=O)c1ccc2c(c1)CCN2C(=O)C1CCC1`: the inhibition is 12.9%.
Turning to `CCCCN(CCCC)S(=O)(=O)c1ccc(NS(=O)(=O)c2ccc(NC(C)=O)cc2)cc1`, the inhibition is 5.52%.

The values are drawn from PubChem BioAssay AID624330 (Southern Research Specialized Biocontainment Screening …, 2012).
